# Only a selection was taken, and the strongest signals are over-represented in it overall.
# B1: AT1G80310(18) (Arabidopsis thaliana), Q0WP36 (protein)
# chain: METTTTPLLPGDRSRCGWLRRRLRLKNPLSSELSGAVGDLGTFIPIVLTLTLVSNLDLSTTLIFTGFYNIATGLLFDIPMPVQPMKSIAAVAVSESPHLTPSQIAAAGASTAATLLLLGATGAMSFLYNIIPLPVVRGVQLSQGLQFAFTAIKYVRFNYDTATLKPSSSPRIWLGLDGLILALAALLFIILSTGSGNDREAEDGDLAETSSNESQSRRRRLRLLSSIPSALIVFALGLVLCFIRDPSIFKDLKFGPSKFHILRISWDDWKIGFLRAAIPQIPLSVLNSVIAVCKLSNDLFDKELSATTVSISVGVMNLIGCWFGAMPVCHGAGGLAGQYRFGARSGLSVIFLGIGKLIVGLVFGNSFVRILSQFPIGILGVLLLFAGIELAMASKDMNSKEDSFIMLVCAAVSMTGSSAALGFGCGVVLYLLLKLRTLDCSSVTLFSRSSDESQVDSEAAPRDV
# Legend:
# Test in all cases: glycan array binding signal (z-score within array); higher = stronger binding
# Conditions in all cases: glycan notation: IUPAC condensed, linker removed
# [1] = biological target: Fuc(a1-2)Gal(b1-3)GalNAc(a1-3)[Fuc(a1-2)]Gal(b1-4)GlcNAc
# How it was run: (§1)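 Glycan array data came from 3228 arrays in the Consortium for Functional Glycomics database, and only arrays with an available protein sequence were kept. Glycan names were put into IUPAC-condensed notation, and columns mapping to the same glycan were averaged. The binding signal is a within-array Z-score, averaged across arrays of one protein sequence run at different concentrations or buffers and across linkers. A negative Z-score can be read as non-binding.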
# [2] = biological target: Fuc(a1-2)Gal(b1-3)[Fuc(a1-4)]GlcNAc(b1-2)Man(a1-3)[Fuc(a1-2)Gal(b1-3)[Fuc(a1-4)]GlcNAc(b1-2)Man(a1-3)]Man(b1-4)GlcNAc(b1-4)GlcNAc
# How it was run: as §1
# [3] = biological target: Fuc(a1-2)Gal(b1-3)[Fuc(a1-4)]GlcNAc(b1-3)[Gal(b1-4)GlcNAc(b1-6)]Gal(b1-4)Glc
# How it was run: as §1
# [4] = biological target: Fuc(a1-2)Gal(b1-4)Fuc(a1-3)]GlcNAc(b1-2)Man(a1-3)[Fuc(a1-2)Gal(b1-4)[Fuc(a1-3)]GlcNAc(b1-2)Man(a1-6)]Man(b1-4)GlcNAc(b1-4)GlcNAc
# How it was run: as §1
# [5] = biological target: Fuc(a1-2)Gal(b1-4)GlcNAc(b1-2)Man(a1-3)[Fuc(a1-2)Gal(b1-4)GlcNAc(b1-2)Man(a1-6)]Man(b1-4)GlcNAc(b1-4)GlcNAc
# How it was run: as §1
# [6] = biological target: Fuc(a1-2)[Gal(a1-3)]Gal(b1-3)GlcNAc
# How it was run: as §1
# [7] = biological target: Fuc(a1-2)[Gal(a1-3)]Gal(b1-4)GlcNAc(b1-3)GalNAc
# How it was run: as §1
# [8] = biological target: Fuc(a1-2)[GalNAc(a1-3)]Gal(b1-3)GlcNAc(b1-3)GalNAc
# How it was run: as §1
# [9] = biological target: Fuc(a1-3)[Gal(b1-4)]Glc6S
# How it was run: as §1
# [10] = biological target: Fuc(a1-3)[Gal(b1-4)]GlcNAc(b1-6)GalNAc
# How it was run: as §1
# Fuc(b1-3)GlcNAc = biological target: Fuc(b1-3)GlcNAc
# How it was run: as §1
# Gal(a1-2)Gal = biological target: Gal(a1-2)Gal
# How it was run: as §1
# Gal(a1-3)Gal = biological target: Gal(a1-3)Gal
# How it was run: as §1
# Gal(a1-3)Gal(b1-3)GlcNAc = biological target: Gal(a1-3)Gal(b1-3)GlcNAc
# How it was run: as §1
# Gal(a1-3)Gal(b1-4)Glc = biological target: Gal(a1-3)Gal(b1-4)Glc
# How it was run: as §1
# [11] = biological target: Gal(a1-3)Gal(b1-4)GlcNAc(b1-2)Man(a1-3)[Gal(a1-3)Gal(b1-4)GlcNAc(b1-2)Man(a1-6)]Man(b1-4)GlcNAc(b1-4)GlcNAc
# How it was run: as §1
# Gal(a1-4)GlcNAc = biological target: Gal(a1-4)GlcNAc
# How it was run: as §1
# [12] = biological target: Gal(b1-3)GalNAc(b1-4)[Neu5Ac(a2-3)]Gal(b1-4)Glc
# How it was run: as §1
# [13] = biological target: Gal(b1-3)GlcNAc(b1-2)Man(a1-3)[GlcNAc(b1-4)][Gal(b1-3)GlcNAc(b1-2)Man(a1-6)]Man(b1-4)GlcNAc(b1-4)GlcNAc
# How it was run: as §1
# [14] = biological target: Gal(b1-3)GlcNAc(b1-3)GalNAc
# How it was run: as §1
# [15] = biological target: Gal(b1-3)[Fuc(a1-4)]GlcNAc(b1-2)Man
# How it was run: as §1
# [16] = biological target: Gal(b1-3)[Fuc(a1-4)]GlcNAc(b1-2)Man(a1-3)[Gal(b1-3)[Fuc(a1-4)]GlcNAc(b1-2)Man(a1-6)]Man(b1-4)GlcNAc(b1-4)[Fuc(a1-6)]GlcNAc
# How it was run: as §1
# [17] = biological target: Gal(b1-3)[GlcNAc(b1-6)]GalNAc
# How it was run: as §1
# [18] = biological target: Gal(b1-4)GlcNAc(b1-2)Man(a1-3)[Gal(b1-4)GlcNAc(b1-2)Man(a1-6)][GlcNAc(b1-4)]Man(b1-4)GlcNAc(b1-4)[Fuc(a1-6)]GlcNAc
# How it was run: as §1
# [19] = biological target: Gal(b1-4)GlcNAc(b1-2)Man(a1-6)Man(b1-4)GlcNAc(b1-4)GlcNAc
# How it was run: as §1
# [20] = biological target: Gal(b1-4)GlcNAc(b1-2)[Gal(b1-4)GlcNAc(b1-6)]Man(a1-6)[GlcNAc(b1-4)][Gal(b1-4)GlcNAc(b1-2)[Gal(b1-4)GlcNAc(b1-4)]Man(a1-3)]Man(b1-4)GlcNAc(b1-4)[Fuc(a1-6)]GlcNAc
# How it was run: as §1
# [21] = biological target: Gal(b1-4)GlcNAc(b1-3)Gal(b1-3)GalNAc
# How it was run: as §1
# [22] = biological target: Gal(b1-4)GlcNAc(b1-3)Gal(b1-3)GlcNAc
# How it was run: as §1
# [23] = biological target: Gal(b1-4)GlcNAc(b1-3)Gal(b1-4)GlcNAc(b1-3)Gal(b1-4)GlcNAc(b1-3)Gal(b1-4)GlcNAc(b1-2)[Gal(b1-4)GlcNAc(b1-3)Gal(b1-4)GlcNAc(b1-3)Gal(b1-4)GlcNAc(b1-3)Gal(b1-4)GlcNAc(b1-6)]Man(a1-6)[Gal(b1-4)GlcNAc(b1-3)Gal(b1-4)GlcNAc(b1-3)Gal(b1-4)GlcNAc(b1-3)Gal(b1-4)GlcNAc(b1-2)Man(a1-3)]Man(b1-4)GlcNAc(b1-4)[Fuc(a1-6)]GlcNAc
# How it was run: as §1
# [24] = biological target: Gal(b1-4)GlcNAc(b1-3)Gal(b1-4)GlcNAc(b1-3)GalNAc
# How it was run: as §1
binder,measurement,setting,value
B1,glycan array binding signal (z-score),[1],-0.505
same,glycan array binding signal (z-score),[2],-0.097
same,glycan array binding signal (z-score),[3],-0.71
same,glycan array binding signal (z-score),[4],4.04
same,glycan array binding signal (z-score),[5],3.83
same,glycan array binding signal (z-score),[6],2.6
same,glycan array binding signal (z-score),[7],-1.01
same,glycan array binding signal (z-score),[8],0.205
same,glycan array binding signal (z-score),[9],1.38
same,glycan array binding signal (z-score),[10],0.051
same,glycan array binding signal (z-score),Fuc(b1-3)GlcNAc,-0.095
same,glycan array binding signal (z-score),Gal(a1-2)Gal,0.558
same,glycan array binding signal (z-score),Gal(a1-3)Gal,3.63
same,glycan array binding signal (z-score),Gal(a1-3)Gal(b1-3)GlcNAc,3.82
same,glycan array binding signal (z-score),Gal(a1-3)Gal(b1-4)Glc,-0.294
same,glycan array binding signal (z-score),[11],-0.855
same,glycan array binding signal (z-score),Gal(a1-4)GlcNAc,0.748
same,glycan array binding signal (z-score),[12],-0.754
same,glycan array binding signal (z-score),[13],1.46
same,glycan array binding signal (z-score),[14],0.082
same,glycan array binding signal (z-score),[15],2.96
same,glycan array binding signal (z-score),[16],-0.645
same,glycan array binding signal (z-score),[17],0.239
same,glycan array binding signal (z-score),[18],4.28
same,glycan array binding signal (z-score),[19],-0.165
same,glycan array binding signal (z-score),[20],2.65
same,glycan array binding signal (z-score),[21],-0.393
same,glycan array binding signal (z-score),[22],1.15
same,glycan array binding signal (z-score),[23],-0.802
same,glycan array binding signal (z-score),[24],-0.75
